The record followed here is PubChem BioAssay.

Inconclusive results are not listed. The source made the active and inactive calls.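 The calls were made as follows, unless noted: active = RAM network inhibition above 8.4% in each of two replicates, 3 SD over the compound average; inconclusive = above 8.4% inhibition in only one replicate; inactive = 8.4% inhibition or less in each replicate.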

Test [1] in a line: HUVEC growth inhibition – cell-based, human, primary screen (AID 575;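 active = viability at or below 30% in both replicate assays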;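 also: 100% = median of untreated cell wells with 0.1% DMSO on each plate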). To be noted: HUVEC proliferation, CellTiter-Glo luminescence, 72 h; at 10 µM; stronger effect = lower value. Background: ATP-based viability assays read luminescence as a measure of living cells.
Test [2] can be described thus: growth inhibitors of H69AR lung tumor, primary screen, human, duplicate replicates (AID 580;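 active = viability at or under a set limit in both replicates, limit being median viability minus 3 SD, cut at about 48% in these data, passing the limit was not always enough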;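 also: 100% = mean luminescence of untreated wells and 0% = no signal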). The note with it: H69AR lung tumor cells viability, ATP luminescence, 72 h; at 10 µM; stronger effect = lower value.
A short description of test [3]: reversal of MRP1-mediated doxorubicin resistance, pilot screen, H69AR cells, doxorubicin co-treatment (AID 601;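 active = viability loss from added drug above about 55%, and viability with drug at most 40%, in both replicates, limit read from the data, passing the limit was not always enough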). The note with it: CellTiter-Glo, 72 h, at 10 µM; for differential viability (reversal): stronger effect = higher value.
The nature of test [4]: 384-well plate pilot, post-Golgi transport modulator project, inhibition of yeast transport mutant growth (AID 636; in the data active = inhibition above about 31%). The note with it: absorbance 615 nm, about 18 h, stronger effect = higher value.
Test [5] is described as follows: growth suppression of yeast trafficking mutant, preliminary HTS, modulators of trafficking downstream of Golgi apparatus project, 1536-format plate, OD 615 nm (AID 637; in the data active = inhibition above about 30%). The note with it: yeast transport mutant growth, absorbance 615 nm, 18 h; stronger effect = higher value.
Test [6] can be described thus: OD615 S. cerevisiae growth inhibition, permissive medium, pilot counter-assay, permissive growth control for S. cerevisiae lifespan shortening project (AID 705;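 active = growth inhibition above 25% in both replicates, a cutoff set 3 SD above the mean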). To be noted: OD615, 24 h, at 10 µM, stronger effect = higher value.
A short description of test [7]: Restrictive medium S. cerevisiae growth inhibition, OD615, pilot screen of yeast lifespan reduction project, restrictive growth control (AID 706;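 active = growth inhibition above a set limit, 3 SD over mean compound inhibition, in both replicates, cut at about 43% in these data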;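 also: modified DeaD lifespan yeast strain shifted to restrictive glucose medium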). The note with it: OD615, 48 h, at 10 µM, stronger effect = higher value.
The nature of test [8]: viability gain of MRP-1-high H69AR cells under doxorubicin, pilot screen, MRP-1 activator project, CellTiter-Glo, duplicate (AID 807;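 active = viability increase at or above a cutoff of the median across tested compounds plus 3 SD, cut at about 8.5% in these data, passing the limit was not always enough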;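 also: compound pretreatment 18-22 h then 72 h combined with doxorubicin; 0% = doxorubicin alone and 100% = vehicle without doxorubicin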). The note with it: H69AR viability with doxorubicin, CellTiter-Glo luminescence; at 10 µM; stronger effect = higher value.
Test [9] is described as follows: growth suppression of beta-catenin knockout HCT116, pilot screen, human colon tumor cells (AID 823;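 active = cell viability at or below a set limit in both duplicate runs, the limit being the all-compound median minus 4 SD, cut at about 23% in these data, passing the limit was not always enough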;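 also: 0% = wells killed by 20 µM Hyamine and 100% = untreated DMSO cell wells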). To be noted: CellTiter-Glo, 60 h, at 10 µM, stronger effect = lower value.
Test [10] in a line: growth suppression of PTEN-deleted HCT116, pilot screen, cell-based, HCT116 clonal line, CellTiter-Glo (AID 824;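 active = viability at or below 27.92% in each of two runs, the all-compound median minus 4 SD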;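 also: 0% = 20 µM Hyamine control and 100% = vehicle cell control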). The note with it: 60 h, at 10 µM, stronger effect = lower value.
Test [11] can be described thus: inhibitors of the yeast RAM network, pilot screen, dse1pr::URA3 reporter, 5-FOA selection (AID 869;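 active = inhibition over a set limit, the all-compound mean plus 3 SD, in both replicate runs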;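 also: 0% = DMSO wells with no growth and 100% = 10 µM 1-NA-PP1 with full growth; RAM network block rescues cells from 5-FOA so hits raise OD615 growth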). To be noted: S. cerevisiae dse1pr::URA3 5-FOA growth, OD615, 2 d; at 10 µM; stronger effect = higher value; strain carries analog-sensitive mutant Cbk1 kinase.
Test [12] is described as follows: RAM signaling pathway blockade in yeast – S. cerevisiae, Pdr1DBD-CYC8 efflux-inhibited sensitized strain, primary screen (AID 1298).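 Also: 0% = DMSO untreated cells without growth and 100% = 10 µM 1-NA-PP1 full growth; higher means more yeast growth rescued from 5-FOA killing.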 The note with it: S. cerevisiae cbk1-as DSE1-URA3 strain, 5-FOA growth OD615, 2 d; at 50 µM; stronger effect = higher value.
[13] abbreviates: H69AR cells + 2 uM doxorubicin, measured here: viability with 2 uM doxorubicin, stronger effect = lower value.
Setting [14] is: H69AR cells, compound alone cytotoxicity.

By viability is commonly meant a read-out of living cells in per cent, often relative to untreated cells. By inhibition is commonly meant the relative decrease from the control value, in per cent. On to `O=C(c1ccc(NS(=O)(=O)c2cccs2)cc1)N1CCCCC1`, for which the viability in test [1] is 72.9% (inactive); in test [2], 89.9% (inactive); in test [3] (setting [13]), 97.5%; in [3] (setting [14]), 89.9%; in [9], 93.8% (inactive); in [10], 96.8% (inactive). Moreover, the differential viability (reversal) in [3] (H69AR cells + 2 uM doxorubicin) was -7.68% (inactive). In addition, the inhibition in [4] was -2.63% (inactive); in test [5], -9.05% (inactive); in test [11], 0.805% (inactive). Also, the growth inhibition in test [6] was 1.61% (inactive); in test [7] it was -2.64% (inactive). Moreover, in test [8], the viability increase is -1.41% (inactive). In addition, the RAM network inhibition in test [12] is 1.56% (inactive).
Consider `Cc1cc2ncn(C(=O)N3CCOCC3)c2cc1C`, for which the viability in [1] was 95.4% (inactive); in [2], 92.2% (inactive); in [3] (setting [13]) it was 84.6%; in test [3] (setting [14]), 92.2%; in [9], 97.3% (inactive); in test [10], 97.3% (inactive). Moreover, the differential viability (reversal) in test [3] (H69AR cells + 2 uM doxorubicin) was 7.56% (inactive). The figures for the inhibition in [4], in test [5] and in test [11] were -2.47% (inactive), -6.03% (inactive) and 1.22% (inactive), respectively. The growth inhibition is 0.665% (inactive) in test [6] and -2.19% (inactive) in [7]. In test [8], the viability increase is -1.25% (inactive). Moreover, the RAM network inhibition in [12] was 4.08% (inactive).
Turning to `CCC(=O)Oc1ccc2c(C)cc(=O)oc2c1C`, the viability in [1] is 91.1% (inactive); in test [2], 90.6% (inactive); in test [3] (setting [13]), 102%; in test [3] (setting [14]), 90.6%; in [9], 102% (inactive); in test [10], 97% (inactive). Also, the differential viability (reversal) in test [3] (H69AR cells + 2 uM doxorubicin) is -11.8% (inactive). For the same compound, the inhibition was 0.39% (inactive) in test [4], 9.21% (inactive) in test [5] and 0.15% (inactive) in [11]. Further, the growth inhibition was -8.37% (inactive) in test [6] and 7.31% (inactive) in test [7]. In addition, the viability increase in test [8] is -4.73% (inactive). Further, in [12], the RAM network inhibition is 3.51% (inactive).
For `CCn1cc(C(=O)NCC2COc3ccccc3O2)c2cc(OC)c(OC)cc2c1=O` (stereo unspecified), the viability in [1] was 77.5% (inactive); in test [2], 79.3% (inactive); in [3] (setting [13]) it was 79%; in test [3] (setting [14]) it was 79.3%; in test [9], 97.9% (inactive); in [10], 86.7% (inactive). For the same compound, the differential viability (reversal) in test [3] (H69AR cells + 2 uM doxorubicin) is 0.385% (inactive). The values for the inhibition in [4], in [5] and in test [11] were -6.05% (inactive), 0.16% (inactive) and 0.96% (inactive), respectively. Further, the figures for the growth inhibition in test [6] and in test [7] were -11.4% (inactive) and -33.2% (inactive), respectively. Further, the viability increase in [8] is -4.69% (inactive). Further, the RAM network inhibition in test [12] was 3.33% (inactive).
Take `COc1ccc(C)cc1NC(=O)CNC(=O)Cn1ccc2ccccc2c1=O`: the viability is 112% (inactive) in [1]; 92.8% (inactive) in test [2]; 85.9% in test [3] (setting [13]); 92.8% in test [3] (setting [14]); 89% (inactive) in test [9]; 90.3% (inactive) in [10]. For the same compound, the differential viability (reversal) in [3] (H69AR cells + 2 uM doxorubicin) was 6.84% (inactive). In addition, the inhibition in test [4] was -1.18% (inactive); in test [5] it was 1.59% (inactive); in test [11], 1.96% (inactive). In addition, the results for the growth inhibition in test [6] and in [7] were -17.2% (inactive) and -3.23% (inactive), respectively. The viability increase in [8] was -2.41% (inactive). Besides, the RAM network inhibition in test [12] was 5.68% (inactive).
Turning to `Cc1ccc(-c2cc(C(F)F)nc(N3CCC(C)CC3)n2)cc1`, the viability in test [1] was 85.7% (inactive); in [2], 91.1% (inactive); in test [3] (setting [13]) it was 89.7%; in test [3] (setting [14]) it was 91.1%; in test [9], 100% (inactive); in test [10], 101% (inactive). Further, in test [3] (H69AR cells + 2 uM doxorubicin), the differential viability (reversal) is 1.39% (inactive). Moreover, the inhibition in [4] is -4.47% (inactive); in test [5], 1.75% (inactive); in test [11], 2.67% (inactive). Also, the growth inhibition is 3.35% (inactive) in test [6] and 6.11% (inactive) in test [7]. Besides, the viability increase in [8] is 1.95% (inactive). Also, in test [12], the RAM network inhibition is 6.64% (inactive).
Take `CCCCNC(=O)Nc1ccnn1C1CCCCC1`: the viability in test [1] was 96.5% (inactive); in [2], 100% (inactive); in [3] (setting [13]) it was 87.2%; in test [3] (setting [14]), 100%; in test [9] it was 97.9% (inactive); in test [10] it was 90.7% (inactive). The differential viability (reversal) in test [3] (H69AR cells + 2 uM doxorubicin) is 13% (inactive). The results for the inhibition in test [4], in [5] and in test [11] were -3.64% (inactive), 7.14% (inactive) and -0.255% (inactive), respectively. Moreover, the growth inhibition in test [6] is -5.58% (inactive); in test [7], -15% (inactive). Further, the viability increase in [8] was -1.77% (inactive). The RAM network inhibition in [12] was -2.79% (inactive).
For `CCCCC(NC(C)=O)c1nc2ccccc2n1CCC` (stereo unspecified), the viability in test [1] was 93.9% (inactive); in test [2], 100% (inactive); in test [3] (setting [13]) it was 89.7%; in test [3] (setting [14]), 100%; in test [9], 93.6% (inactive); in [10], 93.3% (inactive). The differential viability (reversal) in test [3] (H69AR cells + 2 uM doxorubicin) is 10.6% (inactive). The inhibition was 1.32% (inactive) in [4], 7.62% (inactive) in test [5] and 1.44% (inactive) in test [11]. The growth inhibition in test [6] is -5.8% (inactive); in test [7], -2.95% (inactive). Moreover, in test [8], the viability increase was -0.99% (inactive). In [12], the RAM network inhibition is -0.69% (inactive).
`COc1cccc2cc(C(=O)Nc3cccnc3N3CCOCC3)c(=O)oc12`: the viability was 101% (inactive) in test [1]; 94.3% (inactive) in [2]; 84.2% in [3] (setting [13]); 94.3% in test [3] (setting [14]); 101% (inactive) in [9]; 98.8% (inactive) in test [10]. Moreover, in test [3] (H69AR cells + 2 uM doxorubicin), the differential viability (reversal) is 10.1% (inactive). The inhibition in [4] was -4.03% (inactive); in test [5], 3.65% (inactive); in test [11] it was 3.31% (inactive). The figures for the growth inhibition in [6] and in [7] were -8.22% (inactive) and -21.8% (inactive), respectively. Besides, the viability increase in test [8] was -3.74% (inactive). Also, the RAM network inhibition in [12] was 1.45% (inactive).
